# Results as given in the supplement of paper PMC6555819.
# Key:
# Assay in all cases: PBM binding z-score (relative to random genomic background probes); higher = stronger binding; sequences stand for … in GC…GCGATTGACAGCGTAGAATGAAGG
# [1] = tested on: FXR:RXRa (NR concentration 270 nM, RXRa partner concentration 90 nM)
# Method in brief: (§1)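 Scanned fluorescence from custom Agilent 4×180K protein-binding microarrays was regression-normalized. Binding z-scores use random background probes as reference. Ligand-free nuclear receptor dimers were incubated on the arrays for 1 h and detected with antibodies against each partner (one per run).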
# [2] = tested on: LXRa:RXRa (NR concentration 270 nM, RXRa partner concentration 90 nM)
# Method in brief: as §1
# [3] = tested on: LXRa homodimer (NR concentration 270 nM)
# Method in brief: as §1
# [4] = tested on: LXRb:RXRa (NR concentration 270 nM, RXRa partner concentration 90 nM)
# Method in brief: as §1
# [5] = tested on: LXRb homodimer (NR concentration 270 nM)
# Method in brief: as §1
# [6] = tested on: PPARa:RXRa (NR concentration 270 nM, RXRa partner concentration 90 nM)
# Method in brief: as §1
# [7] = tested on: PPARg:RXRa (NR concentration 180 nM, RXRa partner concentration 90 nM)
# Method in brief: as §1
# [8] = tested on: PPARg:RXRa 270nM:90nM, anti-RXR (NR concentration 270 nM, RXRa partner concentration 90 nM)
# Method in brief: as §1
# [9] = tested on: PPARg:RXRa 30nM:10nM, anti-RXR (NR concentration 30 nM, RXRa partner concentration 10 nM)
# Method in brief: as §1
# [10] = tested on: PPARg:RXRa 90nM:30nM, anti-RXR (NR concentration 90 nM, RXRa partner concentration 30 nM)
# Method in brief: as §1
sequence,measurement,setting,value
TTACCAAGGTGAGCTGAGGTCGTCGATCCAACTC,PBM binding z-score,[1],1.73
same,PBM binding z-score,[2],0.879
same,PBM binding z-score,[3],-0.506
same,PBM binding z-score,[4],0.696
same,PBM binding z-score,[5],-1.82
same,PBM binding z-score,[6],1.82
same,PBM binding z-score,[7],0.26
same,PBM binding z-score,[8],1.06
same,PBM binding z-score,[9],-0.186
same,PBM binding z-score,[10],0.372
ACTATTAGTTGAGACGAGGGCAACAGATAGGTTG,PBM binding z-score,[1],0.212
same,PBM binding z-score,[2],-0.0273
same,PBM binding z-score,[3],-0.073
same,PBM binding z-score,[4],0.0186
same,PBM binding z-score,[5],0.272
same,PBM binding z-score,[6],0.442
same,PBM binding z-score,[7],0.846
same,PBM binding z-score,[8],-0.171
same,PBM binding z-score,[9],0.0997
same,PBM binding z-score,[10],-0.129
CGTCCAAGGTCAAAGGTCAGTGTAGAGATGACGG,PBM binding z-score,[1],8.42
same,PBM binding z-score,[2],7.04
same,PBM binding z-score,[3],3.99
same,PBM binding z-score,[4],6.49
same,PBM binding z-score,[5],1.91
same,PBM binding z-score,[6],7.25
same,PBM binding z-score,[7],10.7
same,PBM binding z-score,[8],9.05
same,PBM binding z-score,[9],7.79
same,PBM binding z-score,[10],9.69
TCAGACAGGTGAAGGTAACTAAGGTACGCAGTCG,PBM binding z-score,[1],1.03
same,PBM binding z-score,[2],2.57
same,PBM binding z-score,[3],-0.132
same,PBM binding z-score,[4],1.44
same,PBM binding z-score,[5],-0.0558
same,PBM binding z-score,[6],1.51
same,PBM binding z-score,[7],0.892
same,PBM binding z-score,[8],2.34
same,PBM binding z-score,[9],3.8
same,PBM binding z-score,[10],3.21
TCATATAGGTAAATGCTATGTGAAAGTCCGATCT,PBM binding z-score,[1],0.801
same,PBM binding z-score,[2],0.648
same,PBM binding z-score,[3],0.000605
same,PBM binding z-score,[4],0.522
same,PBM binding z-score,[5],-0.0167
same,PBM binding z-score,[6],1.13
same,PBM binding z-score,[7],1
same,PBM binding z-score,[8],2.16
same,PBM binding z-score,[9],3.62
same,PBM binding z-score,[10],3.03
GGAACGAGGGCATTCGAGTTGAAAGCATGGCGAT,PBM binding z-score,[1],1.15
same,PBM binding z-score,[2],2.67
same,PBM binding z-score,[3],-0.268
same,PBM binding z-score,[4],0.406
same,PBM binding z-score,[5],-1.04
same,PBM binding z-score,[6],1.85
same,PBM binding z-score,[7],0.762
same,PBM binding z-score,[8],0.887
same,PBM binding z-score,[9],-0.332
same,PBM binding z-score,[10],0.259
TCTAGCAGGCCAGAGGGTCACTAAAGAGGTACGG,PBM binding z-score,[1],0.744
same,PBM binding z-score,[2],0.827
same,PBM binding z-score,[3],-0.521
same,PBM binding z-score,[4],0.924
same,PBM binding z-score,[5],-1.08
same,PBM binding z-score,[6],2.12
same,PBM binding z-score,[7],1.48
same,PBM binding z-score,[8],2.66
same,PBM binding z-score,[9],1.97
same,PBM binding z-score,[10],2.41
TCTTGTAGATCAACATGAGGTTAAGAAAGATCGA,PBM binding z-score,[1],0.309
same,PBM binding z-score,[2],1.61
same,PBM binding z-score,[3],0.535
same,PBM binding z-score,[4],1.19
same,PBM binding z-score,[5],0.134
same,PBM binding z-score,[6],1.62
same,PBM binding z-score,[7],0.344
same,PBM binding z-score,[8],1.66
same,PBM binding z-score,[9],2.62
same,PBM binding z-score,[10],2.31
TCTTGTAGAACAAGCAGGTTAAGAAAGCCTGAGT,PBM binding z-score,[1],0.0411
same,PBM binding z-score,[2],-0.117
same,PBM binding z-score,[3],-0.158
same,PBM binding z-score,[4],-0.0832
same,PBM binding z-score,[5],-0.582
same,PBM binding z-score,[6],0.777
same,PBM binding z-score,[7],-0.27
same,PBM binding z-score,[8],1.19
same,PBM binding z-score,[9],2.58
same,PBM binding z-score,[10],1.82
TCGAGTAGGTTACCCATGGGGCATTCAGCTTTCT,PBM binding z-score,[1],0.292
same,PBM binding z-score,[2],1.66
same,PBM binding z-score,[3],-0.443
same,PBM binding z-score,[4],0.752
same,PBM binding z-score,[5],-0.79
same,PBM binding z-score,[6],1.09
same,PBM binding z-score,[7],0.462
same,PBM binding z-score,[8],1.36
same,PBM binding z-score,[9],1.23
same,PBM binding z-score,[10],1.18
GCTAGCAGGCCACTTGGGTCACTCAATGACGGGC,PBM binding z-score,[1],0.0158
same,PBM binding z-score,[2],-0.115
same,PBM binding z-score,[3],-0.748
same,PBM binding z-score,[4],0.0102
same,PBM binding z-score,[5],-0.778
same,PBM binding z-score,[6],0.888
same,PBM binding z-score,[7],0.483
same,PBM binding z-score,[8],0.199
same,PBM binding z-score,[9],-0.326
same,PBM binding z-score,[10],-0.355
GCTTGTAGATCAAGGTTTAGAAAGACTAAGCTAA,PBM binding z-score,[1],-0.378
same,PBM binding z-score,[2],-0.689
same,PBM binding z-score,[3],-0.302
same,PBM binding z-score,[4],-0.532
same,PBM binding z-score,[5],-0.671
same,PBM binding z-score,[6],0.113
same,PBM binding z-score,[7],1.13
same,PBM binding z-score,[8],2.05
same,PBM binding z-score,[9],0.713
same,PBM binding z-score,[10],2.05
GCGAATGGGGCATCAGCAGGTTACCATAACTTAA,PBM binding z-score,[1],-0.164
same,PBM binding z-score,[2],-0.221
same,PBM binding z-score,[3],-0.232
same,PBM binding z-score,[4],0.924
same,PBM binding z-score,[5],-0.446
same,PBM binding z-score,[6],0.796
same,PBM binding z-score,[7],0.281
same,PBM binding z-score,[8],-0.0121
same,PBM binding z-score,[9],-0.215
same,PBM binding z-score,[10],-0.384
AGAATGAGATTATACGTAGATCAGGGAAGAAAGT,PBM binding z-score,[1],-0.225
same,PBM binding z-score,[2],-0.715
same,PBM binding z-score,[3],-0.134
same,PBM binding z-score,[4],-0.538
same,PBM binding z-score,[5],-0.345
same,PBM binding z-score,[6],-0.566
same,PBM binding z-score,[7],1.09
same,PBM binding z-score,[8],-0.183
same,PBM binding z-score,[9],0.419
same,PBM binding z-score,[10],-0.327
GATACAGGGTCAGCTAGAGGCGAGAGTATGGAAA,PBM binding z-score,[1],4.63
same,PBM binding z-score,[2],2.33
same,PBM binding z-score,[3],-0.47
same,PBM binding z-score,[4],2.27
same,PBM binding z-score,[5],-0.792
same,PBM binding z-score,[6],4.46
same,PBM binding z-score,[7],3.77
same,PBM binding z-score,[8],3.24
same,PBM binding z-score,[9],1.08
same,PBM binding z-score,[10],1.87
CGAACTAGGTCAAGGACAGAGAATCTCCGCACGC,PBM binding z-score,[1],3.32
same,PBM binding z-score,[2],1.95
same,PBM binding z-score,[3],-0.0711
same,PBM binding z-score,[4],1.25
same,PBM binding z-score,[5],-0.37
same,PBM binding z-score,[6],4.47
same,PBM binding z-score,[7],7.55
same,PBM binding z-score,[8],6.28
same,PBM binding z-score,[9],3.62
same,PBM binding z-score,[10],5.63
CTACCAAGGTGAACAAGGACGTTGATTACTATTC,PBM binding z-score,[1],0.78
same,PBM binding z-score,[2],0.235
same,PBM binding z-score,[3],0.0356
same,PBM binding z-score,[4],0.647
same,PBM binding z-score,[5],-0.411
same,PBM binding z-score,[6],0.963
same,PBM binding z-score,[7],0.812
same,PBM binding z-score,[8],0.636
same,PBM binding z-score,[9],0.194
same,PBM binding z-score,[10],0.209
GGAACGAGGGCTAGTTGATAGCAGAGTTTGATGG,PBM binding z-score,[1],-0.569
same,PBM binding z-score,[2],-0.717
same,PBM binding z-score,[3],-0.679
same,PBM binding z-score,[4],-0.908
same,PBM binding z-score,[5],-0.992
same,PBM binding z-score,[6],-0.745
same,PBM binding z-score,[7],0.203
same,PBM binding z-score,[8],-0.227
same,PBM binding z-score,[9],-0.133
same,PBM binding z-score,[10],-0.567
CGTCAAAGTTCAACTAAAGTAACGTAAAGCACGC,PBM binding z-score,[1],6.66
same,PBM binding z-score,[2],6.26
same,PBM binding z-score,[3],3.94
same,PBM binding z-score,[4],4.14
same,PBM binding z-score,[5],2.66
same,PBM binding z-score,[6],4.93
same,PBM binding z-score,[7],5
same,PBM binding z-score,[8],5.38
same,PBM binding z-score,[9],2.2
same,PBM binding z-score,[10],4.09
ATATGTCGGTTAGCTGGGGTCATTCAGACTAGGC,PBM binding z-score,[1],3.68
same,PBM binding z-score,[2],4.3
same,PBM binding z-score,[3],2.96
same,PBM binding z-score,[4],4.36
same,PBM binding z-score,[5],1.24
same,PBM binding z-score,[6],4.39
same,PBM binding z-score,[7],1.86
same,PBM binding z-score,[8],2.65
same,PBM binding z-score,[9],0.599
same,PBM binding z-score,[10],1.75
TCATATAGGTAATTCAGGTGAAAGTCGGCATCTA,PBM binding z-score,[1],1.4
same,PBM binding z-score,[2],1.17
same,PBM binding z-score,[3],0.456
same,PBM binding z-score,[4],1.25
same,PBM binding z-score,[5],0.393
same,PBM binding z-score,[6],1.87
same,PBM binding z-score,[7],1.09
same,PBM binding z-score,[8],2.58
same,PBM binding z-score,[9],4.33
same,PBM binding z-score,[10],3.59
GCAAGTTGGTCAGTAAAAGGTCACACACCGGTCG,PBM binding z-score,[1],3.28
same,PBM binding z-score,[2],4.29
same,PBM binding z-score,[3],4.58
same,PBM binding z-score,[4],4.17
same,PBM binding z-score,[5],0.833
same,PBM binding z-score,[6],4.62
same,PBM binding z-score,[7],3.08
same,PBM binding z-score,[8],4.43
same,PBM binding z-score,[9],2.58
same,PBM binding z-score,[10],3.92
TAGCCTAGGTCATGGGCCAGAATACCACGCGAAC,PBM binding z-score,[1],4.31
same,PBM binding z-score,[2],3.48
same,PBM binding z-score,[3],0.271
same,PBM binding z-score,[4],2.33
same,PBM binding z-score,[5],-0.281
same,PBM binding z-score,[6],4.2
same,PBM binding z-score,[7],3.64
same,PBM binding z-score,[8],3.63
same,PBM binding z-score,[9],0.806
same,PBM binding z-score,[10],2.68
